Measurements as given in publication PMC7826789 (International Journal of Molecular Sciences, 2021).

Assays:
Conditions in all cases: Compound Concentration (nM):1000
[1] = tested on: T1, AMPK-alpha1
T1 construct: gene PRKAA1

[2] = tested on: T2, AMPK-alpha2
T2 construct: gene PRKAA2

[3] = tested on: ANKK1
[4] = tested on: T3, ARK5
T3 construct: gene NUAK1

[5] = tested on: T4, ASK1
T4 construct: gene MAP3K5

[6] = tested on: T5, ASK2
T5 construct: gene MAP3K6

[7] = tested on: AURKA
[8] = tested on: AURKB
[9] = tested on: AURKC
[10] = tested on: AXL
[11] = tested on: T6, BIKE
T6 construct: gene BMP2K

[12] = tested on: BLK
[13] = tested on: BMPR1A
[14] = tested on: BMPR1B
[15] = tested on: BMPR2
[16] = tested on: BMX
[17] = tested on: BRAF(V600E)
[18] = tested on: BRAF
[19] = tested on: T7, BRK
T7 construct: gene PTK6

[20] = tested on: BRSK1
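Also: KINOMEscan scanMAX binding as percent activity remaining versus control; lower means stronger binding.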

Row | SMILES | Percent Control [1] [%] | Percent Control [2] [%] | Percent Control [3] [%] | Percent Control [4] [%] | Percent Control [5] [%] | Percent Control [6] [%] | Percent Control [7] [%] | Percent Control [8] [%] | Percent Control [9] [%] | Percent Control [10] [%] | Percent Control [11] [%] | Percent Control [12] [%] | Percent Control [13] [%] | Percent Control [14] [%] | Percent Control [15] [%] | Percent Control [16] [%] | Percent Control [17] [%] | Percent Control [18] [%] | Percent Control [19] [%] | Percent Control [20] [%]
1 | Cl.O=C(Nc1ccc(Oc2ccc3[nH]c(NC(=O)c4ccco4)nc3c2)cc1)Nc1cc(C(F)(F)F)ccc1F [GW683134A] | 67 | 82 | 100 | 100 | 100 | 93 | 98 | 13 | 56 | 0 | 100 | 70 | 73 | 100 | 98 | 87 | 13 | 32 | 100 | 100
2 | COc1cc2ncnc(Nc3ccc4c(cnn4Cc4ccccc4)c3)c2cc1OC.Cl [GW282449A] | 100 | 100 | 88 | 100 | 100 | 74 | 100 | 100 | 87 | 89 | 100 | 23 | 92 | 91 | 100 | 100 | 100 | 100 | 75 | 100
3 | Cl.O=C(Nc1ccc(Oc2ccc3[nH]c(NC(=O)c4ccccc4)nc3c2)cc1)Nc1cc(C(F)(F)F)ccc1F [GW709042A] | 56 | 100 | 95 | 100 | 100 | 80 | 82 | 61 | 37 | 0 | 100 | 98 | 98 | 94 | 100 | 94 | 34 | 58 | 100 | 100
4 | COc1ccc2c(-c3ccnc(Nc4cccc(OC(F)(F)F)c4)n3)cnn2n1 [GW810372X] | 100 | 100 | 89 | 100 | 100 | 78 | 100 | 100 | 57 | 87 | 58 | 100 | 100 | 100 | 100 | 90 | 92 | 100 | 100 | 100
5 | NS(=O)(=O)c1ccc(N/N=C2\C(=O)Nc3ccc(C(=O)NCCc4c[nH]cn4)cc32)cc1 [GW300660X] | 100 | 100 | 59 | 80 | 100 | 65 | 72 | 55 | 99 | 100 | 100 | 100 | 100 | 95 | 87 | 100 | 86 | 100 | 100 | 100
6 | Cl.O=C(O[C@H]1CN[C@H](C#Cc2cc3ncnc(Nc4ccc5c(cnn5Cc5ccccc5)c4)c3s2)C1)N1CCOCC1 [GSK200398A] | 100 | 92 | 100 | 91 | 100 | 88 | 71 | 84 | 100 | 100 | 100 | 100 | 96 | 90 | 99 | 98 | 99 | 91 | 78 | 100
7 | Cl.c1ccc(Cc2nc3ccc(Nc4ncnc5ccccc45)cc3[nH]2)cc1 [GR269666A] | 100 | 100 | 94 | 100 | 100 | 77 | 100 | 100 | 100 | 100 | 100 | 100 | 100 | 100 | 100 | 100 | 88 | 100 | 100 | 100
8 | COc1ccc2[nH]c3c4[nH]c5ccc(OC)cc5c4c4c(c3c2c1)C(=O)NC4=O [GW296115X] | 44 | 54 | 71 | 25 | 83 | 86 | 57 | 16 | 17 | 30 | 76 | 71 | 100 | 56 | 93 | 99 | 89 | 86 | 81 | 10
9 | NS(=O)(=O)c1ccc(N/N=C2\C(=O)Nc3ccc(Cl)cc32)cc1 [GW280670X] | 100 | 88 | 97 | 100 | 100 | 91 | 91 | 100 | 100 | 100 | 100 | 100 | 100 | 100 | 100 | 100 | 92 | 100 | 100 | 100
10 | Cl.O=S1CCN(Cc2ccc(-c3ccc4ncnc(Nc5ccc(OCc6ccccc6)c(F)c5)c4c3)o2)CC1 [GW576924A] | 100 | 100 | 88 | 100 | 100 | 69 | 100 | 100 | 100 | 100 | 100 | 100 | 100 | 100 | 100 | 100 | 65 | 79 | 100 | 100
11 | CN(C)c1cc2c(Nc3ccc4c(cnn4Cc4ccccc4)c3)ncnc2cn1 [GW282974X] | 90 | 100 | 100 | 100 | 100 | 73 | 74 | 100 | 92 | 98 | 86 | 80 | 100 | 91 | 100 | 100 | 99 | 92 | 75 | 92
12 | COc1ccc(COc2ccc(Cc3cnc(N)nc3N)cc2OC)cc1 [GW632580X] | 89 | 99 | 81 | 100 | 80 | 85 | 76 | 100 | 100 | 100 | 94 | 78 | 100 | 92 | 94 | 100 | 91 | 100 | 100 | 100
13 | Nc1ncnc2occ(-c3ccc(NC(=O)Nc4cc(C(F)(F)F)ccc4F)cc3)c12 [GW770249X] | 100 | 86 | 32 | 100 | 100 | 80 | 66 | 5.7 | 35 | 0 | 100 | 83 | 100 | 100 | 97 | 41 | 7 | 28 | 100 | 100
14 | COc1ccccc1-c1cc(/C=C2\C(=O)Nc3ncc(Br)cc32)cc(Br)c1O [GW442130X] | 100 | 94 | 100 | 100 | 98 | 100 | 25 | 48 | 80 | 92 | 100 | 63 | 86 | 85 | 97 | 100 | 68 | 78 | 100 | 98
15 | C/C(Nc1ccc(S(N)(=O)=O)cc1)=C1/C(=O)Nc2ccccc21 [GW335962X] | 78 | 87 | 50 | 100 | 100 | 69 | 66 | 16 | 71 | 73 | 100 | 100 | 99 | 97 | 84 | 86 | 86 | 100 | 95 | 91
16 | COc1cccc(-c2c[nH]c3c(N/N=C/c4ccncc4)ncnc23)c1 [GW814408X] | 100 | 85 | 100 | 100 | 100 | 100 | 82 | 75 | 48 | 71 | 38 | 19 | 31 | 0.1 | 99 | 100 | 26 | 29 | 100 | 100
17 | O=C1Nc2ccc(C(=O)c3ccco3)cc2C1=Cc1cc(Cl)c(O)c(Cl)c1 [GW406108X] | 90 | 94 | 9.2 | 100 | 100 | 72 | 35 | 22 | 58 | 100 | 59 | 100 | 100 | 35 | 0 | 81 | 1.2 | 4.4 | 100 | 100
18 | NS(=O)(=O)c1ccc(N/N=C2\C(=O)Nc3ccc(C(=O)NCc4ccncc4)cc32)cc1 [GW300657X] | 78 | 83 | 27 | 86 | 100 | 70 | 57 | 59 | 76 | 95 | 60 | 99 | 100 | 78 | 68 | 100 | 87 | 97 | 100 | 100
19 | COc1cc(N2CCN(C(C)C)CC2)ccc1Nc1nc(Nc2ccc(F)cc2C(=O)NC[C@@H](O)CO)c2cc[nH]c2n1 [GSK1392956A] | 100 | 100 | 92 | 67 | 100 | 73 | 95 | 91 | 90 | 46 | 81 | 99 | 100 | 88 | 97 | 100 | 90 | 94 | 100 | 100
20 | COc1ccc2cc(-c3c(-c4ccncc4)nc(-c4ccc(S(C)(=O)=O)cc4C)n3C)ccc2c1 [SB-633825] | 53 | 90 | 100 | 100 | 83 | 74 | 87 | 66 | 85 | 88 | 100 | 52 | 79 | 63 | 91 | 54 | 86 | 97 | 44 | 100
